Where “and” joins values, the source holds several entries; their conditions need not be identical. Equal values may be shown once. Inconclusive results are not listed. Where a structure was tested more than once in an assay, its records may differ in their call. Calls of active or inactive are those of the source. Unless noted, the call rests on the fitted dose curve; in most records, active means well fitted curve in the direction sought with a large enough effect in the repeat runs; inconclusive means weak or mixed curves; inactive means no such curve, though single readings can be large; an effect the other way counts as inactive or inconclusive.

A short description of assay [1]: qHTS assay to identify aromatase inhibitors - cell viability counter screen (AID 743084).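 Further: cells stimulated with testosterone during compound exposure; nearly all actives have a fitted effect of over 55% in size.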 Further: potency means the concentration at half of the fitted maximal effect.
The target in assay [2] is Aryl hydrocarbon receptor (Homo sapiens) (UniProt P35869). In words: qHTS assay to identify small molecule that activate the aryl hydrocarbon receptor (AhR) signaling pathway (AID 743085). Further: nearly all actives have a fitted effect of over 15% in size. Further: potency means the concentration at half of the fitted maximal effect.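 On activation: HG2L7.5c1 human HepG2 liver cells with stably integrated DRE-driven firefly reporter; series mostly up to about 70 µM.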 The method in brief: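 24 h compound exposure, 37C, HepG2-derived HG2L7.5c1 cells with DRE-responsive luciferase. Readouts: fluorescence viability, then luminescence at room temperature after 30 min.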
Aryl hydrocarbon receptor (Homo sapiens), sequence (P35869 whole entry, looked up): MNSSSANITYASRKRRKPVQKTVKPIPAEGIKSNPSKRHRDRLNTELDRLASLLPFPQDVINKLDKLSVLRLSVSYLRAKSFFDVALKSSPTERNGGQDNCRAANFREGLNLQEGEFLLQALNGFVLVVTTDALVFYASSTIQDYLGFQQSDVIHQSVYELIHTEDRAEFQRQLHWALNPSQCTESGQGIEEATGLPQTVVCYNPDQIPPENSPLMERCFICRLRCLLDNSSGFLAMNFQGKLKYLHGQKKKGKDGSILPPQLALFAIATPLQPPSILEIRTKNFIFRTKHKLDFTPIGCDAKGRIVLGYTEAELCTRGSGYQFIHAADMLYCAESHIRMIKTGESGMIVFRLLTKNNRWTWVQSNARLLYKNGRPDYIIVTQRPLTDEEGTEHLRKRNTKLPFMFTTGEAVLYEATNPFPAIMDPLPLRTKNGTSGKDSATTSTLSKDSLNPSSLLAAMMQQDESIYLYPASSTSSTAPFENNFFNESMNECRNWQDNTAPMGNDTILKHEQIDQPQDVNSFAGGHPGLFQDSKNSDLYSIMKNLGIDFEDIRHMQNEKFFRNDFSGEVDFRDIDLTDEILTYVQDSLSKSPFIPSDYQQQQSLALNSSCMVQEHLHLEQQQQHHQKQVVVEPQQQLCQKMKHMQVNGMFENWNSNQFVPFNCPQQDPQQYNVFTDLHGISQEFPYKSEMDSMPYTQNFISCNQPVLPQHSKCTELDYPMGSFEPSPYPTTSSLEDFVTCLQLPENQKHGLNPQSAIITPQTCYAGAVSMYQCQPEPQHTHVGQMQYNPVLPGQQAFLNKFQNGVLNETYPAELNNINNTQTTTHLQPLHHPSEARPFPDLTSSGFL
(In qHTS, concentration-response curves come from the screen itself.)

A short description of assay [3]: qHTS assay to identify small molecule that activate the aryl hydrocarbon receptor (AhR) signaling pathway - cell viability counter screen (AID 743086).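 Further: HepG2 liver cells carrying the AhR DRE luciferase reporter; series mostly up to about 70 µM; nearly all actives have a fitted effect of over 45% in size.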 The method in brief: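 HepG2-AhR-luc (HG2L7.5c1) cells, 4000/well, treated 24 h at 37 C with compound; viability measured as CellTiter-Fluor fluorescence after 30 min in the same wells as the luciferase read.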
In assay [4] the target is Peroxisome proliferator-activated receptor gamma (Homo sapiens) (UniProt P37231). Description: qHTS assay to identify small molecule antagonists of the peroxisome proliferator-activated receptor gamma (PPARg) signaling pathway (AID 743191; calls by dose curve; further: series mostly up to about 63 µM; nearly all actives have a fitted effect of over 30% in size). The method in brief: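 GeneBLAzer PPARg UAS-bla HEK293H cells, 5 h post-plating, exposed to compounds 17 h at 37C. LiveBLAzer B/G FRET substrate added for 1 h at room temperature; beta-lactamase reporter read by fluorescence intensity.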
Peroxisome proliferator-activated receptor gamma (Homo sapiens), sequence (P37231 whole entry, looked up): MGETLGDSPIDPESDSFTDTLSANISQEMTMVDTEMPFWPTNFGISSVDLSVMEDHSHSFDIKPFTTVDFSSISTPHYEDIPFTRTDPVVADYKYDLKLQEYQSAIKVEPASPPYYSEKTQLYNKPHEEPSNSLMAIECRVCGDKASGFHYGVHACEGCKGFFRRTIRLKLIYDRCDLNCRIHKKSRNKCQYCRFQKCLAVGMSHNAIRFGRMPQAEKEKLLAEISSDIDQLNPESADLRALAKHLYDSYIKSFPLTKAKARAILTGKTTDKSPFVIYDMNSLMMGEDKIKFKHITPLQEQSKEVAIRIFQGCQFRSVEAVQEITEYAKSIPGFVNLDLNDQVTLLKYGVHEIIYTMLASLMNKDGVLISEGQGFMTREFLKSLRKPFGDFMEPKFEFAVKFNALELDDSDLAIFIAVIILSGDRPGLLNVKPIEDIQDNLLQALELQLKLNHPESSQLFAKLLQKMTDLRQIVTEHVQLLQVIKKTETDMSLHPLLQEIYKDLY

Assay [5] in a line: qHTS assay to identify small molecule antagonists of the peroxisome proliferator-activated receptor gamma (PPARg) signaling pathway - cell viability counter screen (AID 743194). Further: nearly all actives have a fitted effect of over 55% in size. The method in brief:
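Cytotoxicity counter screen in PPARg-bla HEK293H cells, same wells as reporter assay. Compounds plus 50 nM rosiglitazone (final) for 17 h at 37 C, then viability read by CellTiter-Glo luminescence.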

Assay [6] is described as follows: qHTS assay for small molecule agonists of the antioxidant response element (ARE) signaling pathway (AID 743202; active means well fitted activation curve with a large enough effect in the signal ratio in the repeat runs, not every such curve was filed as active; the % refers to the signal ratio). The method in brief:
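HepG2 ARE-bla cells; 16 h treatment at 37 C; FRET-based beta-lactamase fluorescence read after 2 h substrate incubation at room temperature.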

Assay [7] is described as follows: qHTS assay for small molecule agonists of the antioxidant response element (ARE) signaling pathway - cell viability counter screen (AID 743203; calls by dose curve; further: nearly all actives have a fitted effect of over 55% in size). The method, boiled down:
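Viability counter screen: CellTiter-Glo luminescence, read after 30 min at room temperature, in ARE-bla HepG2 wells. Compound exposure lasted 16 h at 37C/5% CO2, following a 5 h pre-incubation of the cells after plating.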

Assay [8] in a line: qHTS assay for small molecule activators of the heat shock response signaling pathway - cell viability counter screen (AID 743209). Further: nearly all actives have a fitted effect of over 50% in size. The method in brief:
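Cytotoxicity counter screen run in the same wells as the heat-shock bla reporter assay: HeLa HSE-bla cells, 5 h compound exposure at 37 C, viability read by CellTiter-Glo luminescence.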

A short description of assay [9]: qHTS assay to identify small molecule agonists of the peroxisome proliferator-activated receptor delta (PPARd) signaling pathway - cell viability counter screen (AID 743211). Further: nearly all actives have a fitted effect of over 55% in size. Further: potency means the concentration at half of the fitted maximal effect. The method, boiled down: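 Luminescent ATP viability assay (CellTiter-Glo, 30 min RT) in UAS-bla HEK293H cells carrying the PPAR delta reporter construct, 3000 cells/well, after a 17 h compound treatment at 37 C.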

A short description of assay [10]: qHTS assay to identify small molecule antagonists of the peroxisome proliferator-activated receptor delta (PPARd) signaling pathway - cell viability counter screen (AID 743213). Further: nearly all actives have a fitted effect of over 50% in size. The method in brief:
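In this counter screen, HEK293H cells carrying a UAS-beta-lactamase reporter are co-treated with test compounds and 300 nM L165041 (final) for 17 h at 37 C; cell viability is quantified by CellTiter-Glo luminescence.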

Assay [11] addresses Peroxisome proliferator-activated receptor delta (Homo sapiens) (UniProt Q03181). In words: qHTS assay to identify small molecule antagonists of the peroxisome proliferator-activated receptor delta (PPARd) signaling pathway (AID 743215; active means well fitted inhibition curve with a large enough effect in the signal ratio in the repeat runs, not every such curve was filed as active; the % refers to the signal ratio;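 further: cells stimulated with agonist L165041 at 300 nM final during compound exposure; series mostly up to about 62 µM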). The method in brief: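 Agonist L165041 (300 nM final) added with compound to PPARd-bla HEK293H UAS-bla reporter cells; 17 h incubation at 37 C. Read-out: LiveBLAzer FRET substrate, 2 h at room temperature, fluorescence intensity.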

Assay [12] is described as follows: qHTS assay to identify small molecule agonists of the farnesoid-X-receptor (FXR) signaling pathway - cell viability counter screen (AID 743218). Further: nearly all actives have a fitted effect of over 45% in size. The method, boiled down:
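Viability counter screen in the same wells: CellTiter-Glo luminescence, 30 min room-temperature incubation, measured after the beta-lactamase read. Cells were GeneBLAzer FXR-UAS-bla HEK 293T, compound-treated 16 h at 37C.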

The target in assay [13] is Bile acid receptor (Homo sapiens) (UniProt Q96RI1). In words: qHTS assay to identify small molecule agonists of the farnesoid-X-receptor (FXR) signaling pathway (AID 743220; active means well fitted activation curve with a large enough effect in the signal ratio in the repeat runs, not every such curve was filed as active; the % refers to the signal ratio). The method in brief: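 FXR-UAS-bla HEK 293T cells carrying a UAS-driven beta-lactamase reporter were plated for 5 h at 37C/5% CO2, then exposed to DMSO-dissolved Tox21 10K compounds for 16 h at 37C. A LiveBLAzer B/G FRET substrate was loaded for 2 h at room temperature before fluorescence reading.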
Bile acid receptor (Homo sapiens), sequence (Q96RI1 whole entry, looked up): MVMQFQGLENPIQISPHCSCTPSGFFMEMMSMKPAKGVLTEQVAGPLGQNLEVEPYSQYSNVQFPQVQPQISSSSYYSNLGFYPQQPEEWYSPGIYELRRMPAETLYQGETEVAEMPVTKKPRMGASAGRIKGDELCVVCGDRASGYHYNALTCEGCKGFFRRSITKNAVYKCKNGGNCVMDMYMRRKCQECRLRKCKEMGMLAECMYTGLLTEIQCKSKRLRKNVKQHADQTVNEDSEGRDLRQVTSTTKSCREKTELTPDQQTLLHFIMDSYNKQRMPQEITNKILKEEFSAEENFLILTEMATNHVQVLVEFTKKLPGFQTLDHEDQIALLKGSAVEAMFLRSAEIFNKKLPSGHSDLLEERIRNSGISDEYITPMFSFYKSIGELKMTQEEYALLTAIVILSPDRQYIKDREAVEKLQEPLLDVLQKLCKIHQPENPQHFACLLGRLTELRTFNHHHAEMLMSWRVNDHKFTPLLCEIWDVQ

Assay [14] is described as follows: qHTS assay to identify small molecule antagonists of the farnesoid-X-receptor (FXR) signaling pathway - cell viability counter screen (AID 743221; active means well fitted cell-killing curve with a large enough effect in the repeat runs, not every such curve was filed as active; further: nearly all actives have a fitted effect of over 50% in size). The method, boiled down: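 In GeneBLAzer FXR-UAS-bla HEK 293T cells stimulated with 50 uM chenodeoxycholic acid (final), compounds acted for 16 h at 37 C. Viability was assessed afterwards by CellTiter-Glo luminescence.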

Assay [15] concerns the target Vitamin D3 receptor (Homo sapiens) (UniProt P11473). In words: qHTS assay to identify small molecule agonists of the vitamin D receptor (VDR) signaling pathway (AID 743222; calls by dose curve). The method in brief: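 Agonist mode, beta-lactamase reporter: fluorescence from LiveBLAzer B/G FRET substrate (2 h, room temperature) read after 16 h compound treatment at 37 C of VDR-bla cells, which were pre-incubated 4 h after seeding.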

Assay [16] has the same target. In words: qHTS assay to identify small molecule antagonists of the vitamin D receptor (VDR) signaling pathway (AID 743223; active means well fitted inhibition curve with a large enough effect in the signal ratio in the repeat runs, not every such curve was filed as active; the % refers to the signal ratio). The method in brief:
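Agonist 1alpha,25-dihydroxyvitamin D3 (3 nM in well) was added with each compound to VDR-bla cells preincubated 4 h. Cells stood 16 h at 37C, then FRET substrate 2 h at room temperature; fluorescence intensity recorded.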

Assay [17] has as its target Bile acid receptor (Homo sapiens) (UniProt Q96RI1). Description: qHTS assay to identify small molecule antagonists of the farnesoid-X-receptor (FXR) signaling pathway (AID 743217; active means well fitted inhibition curve with a large enough effect in the signal ratio in the repeat runs, not every such curve was filed as active; the % refers to the signal ratio). The method in brief:
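Antagonist mode: chenodeoxycholic acid at 50 uM final stimulates a UAS-driven beta-lactamase reporter in HEK 293T FXR-bla cells during 16 h, 37C compound exposure. Read-out is FRET substrate fluorescence after 2 h at room temperature.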

A short description of assay [18]: qHTS assay for small molecule activators of the heat shock response signaling pathway (AID 743210; active means well fitted activation curve with a large enough effect in the signal ratio in the repeat runs, with a control signal flat, not every such curve was filed as active; the % refers to the signal ratio;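 further: HeLa cells with beta-lactamase reporter driven by heat shock elements; series mostly up to about 63 µM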). The method, boiled down: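 Following overnight attachment, HSE-bla HeLa cells received test compounds for 5 h at 37 C; beta-lactamase activity was then detected via FRET substrate fluorescence.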
In assay [19] the target is Peroxisome proliferator-activated receptor gamma (Homo sapiens) (UniProt P37231). Description: qHTS assay to identify small molecule agonists of the peroxisome proliferator-activated receptor gamma (PPARg) signaling pathway (AID 743094; active means well fitted activation curve with a large enough effect in the signal ratio in the repeat runs, not every such curve was filed as active; the % refers to the signal ratio). The method, boiled down:
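Agonist activity was taken from a beta-lactamase reporter (FRET substrate, 1 h at room temperature) in HEK293H cells carrying a PPARg UAS-bla construct. Compounds in DMSO were incubated 17 h at 37C after a 5 h cell pre-incubation.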

Assay [20] concerns the target Peroxisome proliferator-activated receptor delta (Homo sapiens) (UniProt Q03181). Description: qHTS assay to identify small molecule agonists of the peroxisome proliferator-activated receptor delta (PPARd) signaling pathway (AID 743212; calls by dose curve). The method in brief:
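Tox21 library screened in GeneBLAzer PPARd UAS-bla HEK293H cells. After compound treatment at 37 C, a FRET-based beta-lactamase substrate was applied for 2 h and fluorescence recorded.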

Peroxisome proliferator-activated receptor delta (Homo sapiens), sequence (Q03181 whole entry, looked up): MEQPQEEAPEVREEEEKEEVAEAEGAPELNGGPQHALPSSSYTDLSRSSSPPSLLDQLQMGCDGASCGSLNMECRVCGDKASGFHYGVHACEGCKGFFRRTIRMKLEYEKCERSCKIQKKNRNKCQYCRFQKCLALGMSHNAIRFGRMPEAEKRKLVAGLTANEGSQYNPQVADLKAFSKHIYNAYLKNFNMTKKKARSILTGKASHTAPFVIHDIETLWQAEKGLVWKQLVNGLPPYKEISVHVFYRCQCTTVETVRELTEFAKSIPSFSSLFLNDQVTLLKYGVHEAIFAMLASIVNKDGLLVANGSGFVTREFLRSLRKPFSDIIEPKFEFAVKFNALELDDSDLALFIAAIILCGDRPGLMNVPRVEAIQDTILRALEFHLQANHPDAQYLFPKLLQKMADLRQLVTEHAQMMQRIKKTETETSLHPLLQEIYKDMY
Vitamin D3 receptor (Homo sapiens), sequence (P11473 whole entry, looked up): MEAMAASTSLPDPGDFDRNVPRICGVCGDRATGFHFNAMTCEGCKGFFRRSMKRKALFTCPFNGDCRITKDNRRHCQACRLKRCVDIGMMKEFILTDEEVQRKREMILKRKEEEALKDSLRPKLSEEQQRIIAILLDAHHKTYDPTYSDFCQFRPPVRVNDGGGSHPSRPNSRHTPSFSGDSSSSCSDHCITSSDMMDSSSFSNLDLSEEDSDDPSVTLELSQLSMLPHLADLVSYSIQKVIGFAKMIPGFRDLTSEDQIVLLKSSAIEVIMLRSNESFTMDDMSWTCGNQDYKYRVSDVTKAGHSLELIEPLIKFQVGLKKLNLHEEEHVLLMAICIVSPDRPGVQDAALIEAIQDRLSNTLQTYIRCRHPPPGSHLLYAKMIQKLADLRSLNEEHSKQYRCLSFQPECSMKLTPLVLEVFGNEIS

As for `CC(C(=O)O)c1ccc(CC2CCCC2=O)cc1` (centres undefined), the Potency entry in [1], in assay [2], in [3], in assay [4], in assay [6] and in [7] was “inactive” in each case. For the same compound, the Potency entry in assay [9], in assay [10], in assay [11], in assay [12] and in assay [14] was “inactive” throughout. The call in [5], in assay [8], in assay [13], in [15] and in assay [16] was inactive.
For the compound `CC(C)CNCC(C)C`, the Potency entry in assay [1], in assay [2], in [3], in [6], in [7] and in [9] was “inactive” throughout. Besides, the Potency result in assay [10], in assay [11], in assay [12] and in [14] was “inactive” each time. The compound was called inactive in assay [5], in assay [8], in assay [17], in [13] and in assay [15].
As to `CCCCOCCOCCOCc1cc2c(cc1CCC)OCO2`, the Potency entry in [1], in [3], in assay [6], in assay [7], in assay [10] and in assay [12] was “inactive” each time. In [14], the Potency result was “inactive”. Also, the Potency result in [2] is “inactive and 18 µM (active)”. In addition, the compound was called inactive in assay [5], in [8], in assay [18], in assay [17] and in assay [13].
As for `C=CCS(=O)(=O)O`, the Potency result in assay [1], in assay [3], in assay [4], in assay [6], in assay [7] and in assay [9] was “inactive” each time. The Potency entry in assay [10], in assay [11], in assay [12] and in [14] was “inactive” each time. For the same compound, the outcome in [19], in assay [5], in [8], in assay [18], in assay [17] and in assay [13] was inactive.
For `CCOC(=O)[C@H](CCc1ccccc1)N[C@@H](C)C(=O)N1[C@H](C(=O)O)C[C@@H]2CCC[C@@H]21`, the Potency result in assay [1], in assay [3], in assay [4], in assay [6], in [7] and in [9] was “inactive” throughout. Moreover, the Potency result in [10], in assay [11], in [12] and in assay [14] was “inactive” each time. The compound was classed as inactive in assay [19], in assay [5], in [8], in assay [18], in [20] and in assay [15]. Besides, in assay [16], the outcome was inactive.
Consider `COC(=O)c1ccc(C)cc1C1=NC(C)(C(C)C)C(=O)N1` (centres undefined), for which the Potency entry in [1], in [2], in assay [4], in [6], in assay [7] and in assay [9] was “inactive” in each case. Besides, the Potency entry in [10], in assay [11], in assay [12] and in [14] was “inactive” throughout. In addition, the outcome in assay [19], in [5], in assay [8], in assay [20] and in assay [15] was inactive.
On to `COC(=O)C1=C(C)NC(C)=C(C(=O)OC)C1c1ccccc1[N+](=O)[O-]`, for which the Potency result was “inactive and 54.5 µM (active)” in assay [1]; 49 µM (active) and inactive in assay [9]. Moreover, the Potency entry in assay [3], in assay [4], in [6], in assay [7], in assay [10] and in [11] was “inactive” throughout. The Potency result in assay [12] and in assay [14] was “inactive” each time. For the same compound, the compound was classed as inactive in assay [19], in [5], in assay [8], in assay [18], in [17] and in assay [13]. The compound was classed as inactive in [15] and in assay [16].
For `O=C1CCCCCCCCCCCN1`, the Potency entry in assay [1], in [2], in assay [3], in assay [6], in [7] and in [9] was “inactive” each time. For the same compound, the Potency result in assay [10], in assay [11], in assay [12] and in [14] was “inactive” each time. The result in [5], in assay [8], in assay [20], in [15] and in assay [16] was inactive.
In the case of `CN1CCCC1`, the Potency result in assay [1], in [3], in assay [4], in assay [6], in [7] and in assay [9] was “inactive” each time. The Potency result in assay [10], in [12] and in assay [14] was “inactive” each time. Also, the compound was called inactive in [19], in [8], in assay [17], in assay [13] and in [15].

The values above are taken from PubChem BioAssay (Tox21).
